High-throughput results as filed in PubChem.
In the library only some 1.9% were active in any assay of this set; here they are far more common.
Pf gamet viab: inhibitors of late stage P. falciparum gametocyte viability | inhibition, % at 10.9 µM | P. falciparum stage V gametocytes, ATP luminescence, 24 h | actives 0.065% (n = 150,000);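 active means inhibition above the mean plus 3 SD of compounds within the control limits, set per campaign, cut at about 38% in these data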
EP2 modulator: EP2 receptor (human) modulation; P43116; EP2-expressing cells, cAMP HTRF FRET, PGE2 co-stimulation; induction, % at 25 µM; actives 0.83% (n = 260,000);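 active means compounds whose cAMP rise, as percent of the full-agonist control response, exceeds 60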;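 further: rat C6 glioma line stably carrying human EP2 under a CMV promoter; the protocol text gives 20 µM as final concentration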
Target sequence (P43116 whole entry, looked up): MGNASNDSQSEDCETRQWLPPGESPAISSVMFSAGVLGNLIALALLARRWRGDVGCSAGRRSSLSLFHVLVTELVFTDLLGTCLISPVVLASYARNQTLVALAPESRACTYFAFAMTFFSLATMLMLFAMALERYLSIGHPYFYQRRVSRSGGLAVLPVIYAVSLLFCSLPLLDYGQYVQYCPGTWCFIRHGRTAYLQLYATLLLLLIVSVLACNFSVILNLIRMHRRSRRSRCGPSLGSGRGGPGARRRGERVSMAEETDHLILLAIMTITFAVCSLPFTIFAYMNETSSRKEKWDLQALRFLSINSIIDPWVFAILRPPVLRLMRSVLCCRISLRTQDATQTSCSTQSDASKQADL
S1P4 antag: human S1P4 receptor antagonism; S1P4-expressing cells, antagonist mode, reporter read-out; O95977; actives 0.26% (n = 220,000); AID 1510; inhibition, % at 4.98 µM; in the data active means inhibition above about 29%
S1P3 antag: blocks the human S1P3 receptor | CHO S1P3 NFAT-BLA reporter, FRET fluorescence, antagonist mode | inhibition, % at 4.98 µM | actives 0.27% (n = 170,000) | AID 485;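 active means inhibition above the plate cutoff, the mean inhibition of test wells on that plate plus 3 SD, cut at about 28% in these data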;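 further: cells challenged with S1P at its EC80 of 0.8 µM; blue over green emission ratio from cleaved BLA substrate after 4 h stimulation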
S1P4 ag: activates the human S1P4 receptor; O95977; activation, % at 4.98 µM; S1P4-expressing cell line, agonist reporter assay; actives 0.35% (n = 220,000); in the data active means activation above about 11%
EP2 antag: blocks the human prostaglandin E2 receptor EP2; C6 glioma cells expressing human EP2, cAMP TR-FRET; cells stimulated with saturating PGE2; inhibition, % at 25 µM; actives 0.52% (n = 260,000); AID 1422;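 active means percent inhibition above 40 after rounding to a whole number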;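 further: rat C6 glioma host cells with rolipram phosphodiesterase inhibitor present; the protocol text gives 20 µM as final concentration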
Hits are given with their value; - = inactive; . = not tested or not shown; ! = a repeat was not active.

SMILES	Pf gamet viab	EP2 modulator	S1P4 antag	S1P3 antag	S1P4 ag	EP2 antag
O=C(c1cccc(Cl)c1)N1N=C(C(F)(F)F)CC1(O)C1CCCCC1 (stereo not drawn)	.	85	.	.	.	-
CC(=O)OCC(=O)[C@H]1CCC2C3CCC4=CC(=O)CC[C@]4(C)C3CC[C@@]21C (stereo partly drawn)	.	-	.	.	.	-
CN(C)CCCN1C(=O)C(O)=C(C(=O)c2cc3ccccc3o2)C1c1ccccc1 (stereo not drawn)	-	62	-	.	-	.
Oc1ccc(-c2n[nH]c(=S)n2Cc2ccccc2)cc1	.	-	-	-	-	-
Cc1ccc(C)c(CN2C(=O)C3(OCCCO3)c3ccccc32)c1	.	62	-	-	-	-
O=c1[nH]cnc2c1ncn2[C@@H]1O[C@H](CO)[C@@H](O)[C@H]1O	.	-	-	-	23.9	-
COc1ccc(N2C(=O)C(Cl)=C(Oc3cccc(OC)c3)C2=O)cc1	.	-	-	-	-	100
CCOC(=O)C1=C(N)OC2=C(C(=O)CC(C)(C)C2)C1c1ccc(C)s1 (stereo not drawn)	-	-	-	-	-	-
COc1ccc(NC(=O)c2cccs2)cc1	.	-	-	.	-	-
Cc1ccc2c(c1)cc(CN(Cc1cccnc1)C(=O)c1cccs1)c1nnnn12	.	-	.	.	.	-
COC(=O)C1CCN(C(=O)COc2cc3sc(C)nc3c3sccc23)CC1	.	-	-	55	-	-
COc1ccc(C2=NN(Cc3c(F)cccc3Cl)C(=O)CC2)cc1	-	63	-	-	-	-
COC(=O)c1sccc1NC(=O)c1ccccc1C(=O)O	-	.	.	.	.	.
O=c1[nH]c(/C=C\c2ccc(-c3cccc(Cl)c3Cl)o2)nc(O)c1[N+](=O)[O-]	.	-	.	.	.	-
COc1ccc(CNC(=O)[C@H]2C=CCN2C(=O)c2cccs2)cc1	.	-	.	.	.	-
CCN(CC)S(=O)(=O)c1ccc(OC)c(NC(=O)COc2ccc3c(C)cc(=O)oc3c2)c1	.	-	-	-	-	66.5
COc1cc(NC(=O)c2cc(C)cc(C)c2)ccc1NC(=O)c1ccco1	.	-	.	.	.	-
COc1ccc(Cc2nnc(SCC(=O)N3c4ccccc4Sc4ccccc43)o2)cc1	.	-	.	.	.	-
COc1ccc(Nc2nc3c(C)cccn3c(=O)c2C=NCc2ccccc2)cc1	-	64	-	-	-	-
COc1ccccc1N1CC(C(=O)OCC(=O)c2ccc(F)cc2)CC1=O (stereo not drawn)	-	-	-	.	-	-
CN=C(Nc1cc(C)nn1CCC#N)c1ccccc1	-	-	-	-	-	-
CCn1nnc(NC(=O)c2ccc(-c3ccccc3[N+](=O)[O-])o2)n1	-	-	-	-	-	-
O=C1c2ccccc2-n2c1nc1ccccc1c2=O	.	-	-	-	-	54
C=CC[N+]1(CC(=O)Nc2c(C)cc(C)cc2C)CCOCC1	.	-	.	.	.	-
Cc1nn(CCC(=O)NCc2noc(-c3ccccc3)n2)c(C)c1C	.	-	.	.	.	-
SMILES	Pf gamet viab	EP2 modulator	S1P4 antag	S1P3 antag	S1P4 ag	EP2 antag
CCCCOc1ccc2c(C)cc(=O)oc2c1OCCCC	-	62	-	.	-	-
CSc1nc2ccccc2n1Cc1c(Cl)cccc1Cl	.	64.6	-	.	-	-
CCC(C)Nc1nc(-c2cccnc2)nc2ccccc12 (stereo not drawn)	.	-	.	.	.	-
Cc1ccc2nc3cc([N+](=O)[O-])cc([N+](=O)[O-])c3cc2c1	-	-	29.3	-	-	-
CCn1cc(C=C2C(=O)c3ccccc3C2=O)c2ccccc21	-	-	-	-	-	42
Cc1ccc(S(=O)(=O)c2c(C)cc(C)nc2Oc2cccc(C(F)(F)F)c2)cc1	.	63.5	-	.	-	-
CCN(CC)S(=O)(=O)c1cc([N+](=O)[O-])ccc1N=Nc1c(O)[nH]c2ccccc12	-	-	-	-	-	-
CC(=O)OC[C@]1(OC(C)=O)C[C@@]23CC[C@H]4[C@@](C)(CCC[C@@]4(C)C(=O)O)[C@@H]2CC[C@@H]1C3	-	-	-	-	-	-
O=C(O)c1cccc(S(=O)(=O)Nc2ccccc2Cl)c1	.	-	-	-	-	.
Cc1cc(C)c(S(=O)(=O)N(Cc2cc3cc(C)cc(C)c3[nH]c2=O)CC2CCCO2)c(C)c1 (stereo not drawn)	.	-	.	.	.	-
Cc1ccccc1C1(O)CCN(C(=O)COc2ccc3nsnc3c2)CC1	.	-	.	.	.	-
COc1ccc(-n2c(C)c(C(=O)O)c3cc(OC)c4ccccc4c32)cc1	-	69.7	-	-	-	-
Cc1ccc(C)n1-c1ccc(N2CCOCC2)cc1	-	-	-	-	-	-
